Test results published in a collection of fitness landscapes (doi:10.1016/j.celrep.2020.107928).
In all, about 81,000 sequences were measured (“one-hybrid fitness for binding NBS DNA”: median about -0.1, highest 2% from about 0.36 on). What follows is part of a selection rich in the highest values, with near analogues and random picks from the rest.

B1: Caulobacter ParB omega fusion; a variant is named by its letters at X, in order, B8GW30 (parent)
chain: MESVVVGEPGMSEGRRGLGRGLSALLGEVDAAPAQAPGEQLGGSREAPIEILQRNPDQPRRTFREEDLEDLSNSIREKGVLQPILVRPSPDTAGEYQIVAGERAWRAAQRAGLKTVPIMVRELDDLAVLEIGIIENVQRADLNVLEEALSYKVLMEKFERTQENIAQTIGKSXSHVANXMRLLXLPDEVQSYLVSGELTAXHARAIAAAADPVALAKQIIEGGLSVRETEALARKAPNLSAGKSKGGRPPRVKDTDTQALESDLSSVLGLDVSIDHRGSTGTLTITYATLEQLDDLCNRLTRGI

Variants of: B1
Test: one-hybrid fitness for binding NBS DNA (the Noc-binding site; scaled: cognate 1, non-cognate 0); higher = stronger binding
Conditions: with NBS DNA site
Summary of the method: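 On M9-minus-histidine containing 0.1 mM IPTG and 5 mM 3-AT, E. coli USO cells with a HIS3 reporter, site 19 bp from the promoter, grew 48 hours at 37°C to select Caulobacter ParB libraries randomised at four specificity codons. Plasmids from before and after were Illumina-sequenced, with three replicate libraries pooled and variants under 10 reads left out. Fitness is the log change in variant-to-wild-type read ratio, rescaled against cognate and non-cognate.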

Variant	one-hybrid fitness for binding NBS DNA
QQPP	≤ 0.2
QQPN	≤ 0.2
QQIC	≤ 0.2
QQIR	0.435
QQIY	≤ 0.2
QQPR	0.365
IMNC	≤ 0.2
QCIE	≤ 0.2
GPNL	≤ 0.2
RRIT	0.788
RRIP	≤ 0.2
RCPT	≤ 0.2
RPPT	≤ 0.2
RRPT	0.694
RCIT	0.289
QIKI	≤ 0.2
GQNR	≤ 0.2
PQLG	≤ 0.2
QMQD	≤ 0.2
NMRR	≤ 0.2
QMER	0.324
QMQR	0.55
DMRR	≤ 0.2
QMYF	≤ 0.2

Variant	one-hybrid fitness for binding NBS DNA
QMHN	≤ 0.2
QMQN	≤ 0.2
QMRR	1.02
QMYR	0.507
QMHR	0.647
QMHP	≤ 0.2
YCIR	≤ 0.2
PWLA	≤ 0.2
PATL	≤ 0.2
QMGR	0.591
QMPR	0.323
QMIR	0.398
QMGK	0.221
QMDF	≤ 0.2
QMNN	≤ 0.2
QMNR	0.637
QMDR	0.403
QMIP	≤ 0.2
QMGC	≤ 0.2
QMDD	≤ 0.2
QMNH	0.284
KASM	≤ 0.2
RNWE	≤ 0.2
WRSG	≤ 0.2

Variant	one-hybrid fitness for binding NBS DNA
HNPS	≤ 0.2
AKVR	≤ 0.2
ERAT	≤ 0.2
FHRT	≤ 0.2
HTGY	≤ 0.2
KAEC	≤ 0.2
QAVP	≤ 0.2
CWTT	≤ 0.2
THIP	≤ 0.2
NAAC	≤ 0.2
FHTW	≤ 0.2
GAEY	≤ 0.2
QISS	0.228
QHSR	0.51
QKSR	0.65
QISP	≤ 0.2
QISR	0.386
QHSN	≤ 0.2
QSSR	0.526
QSSD	≤ 0.2
QKSN	≤ 0.2
QKSD	≤ 0.2
QHSD	≤ 0.2
QSSP	≤ 0.2

Variant	one-hybrid fitness for binding NBS DNA
RKLW	≤ 0.2
VHYS	≤ 0.2
PGDT	≤ 0.2
KQTL	≤ 0.2
HGQT	≤ 0.2
APTM	≤ 0.2
HNIL	≤ 0.2
QTSD	≤ 0.2
QPSH	≤ 0.2
QPSR	0.44
QASR	0.482
QPSP	≤ 0.2
QASH	≤ 0.2
QWSR	0.229
QCSR	0.614
QASP	≤ 0.2
QGSR	≤ 0.2
QTSR	0.786
QTSH	0.321
RVGY	≤ 0.2
YYRE	≤ 0.2
EWTK	≤ 0.2
SFAV	≤ 0.2
RSFI	≤ 0.2

Variant	one-hybrid fitness for binding NBS DNA
ETCC	≤ 0.2
HGGG	≤ 0.2
QTAK	≤ 0.2
QMSN	≤ 0.2
QMSD	≤ 0.2
QMSR	0.557
KFFY	≤ 0.2
TGSL	≤ 0.2
HQMR	≤ 0.2
YVSG	≤ 0.2
IRIE	≤ 0.2
RHTD	≤ 0.2
RRTG	0.331
RTTN	≤ 0.2
RRTT	0.716
RHTH	≤ 0.2
RFTT	0.269
RCTT	0.518
RTTT	0.543
RPTT	≤ 0.2
RHTT	0.427
RTTD	≤ 0.2
RRTQ	0.243
QQII	≤ 0.2

Variant	one-hybrid fitness for binding NBS DNA
KSMI	≤ 0.2
KVWM	≤ 0.2
KATR	≤ 0.2
ALTC	≤ 0.2
AHCL	≤ 0.2
HGAA	≤ 0.2
HRGN	≤ 0.2
REMS	≤ 0.2
CAHR	≤ 0.2
LWHP	≤ 0.2
QELW	≤ 0.2
YGQC	≤ 0.2
WRES	≤ 0.2
YVSL	≤ 0.2
HMQS	≤ 0.2
LYTW	≤ 0.2
RLTN	≤ 0.2
RLTD	≤ 0.2
RKTP	≤ 0.2
RLTT	0.454
RETT	≤ 0.2
RKTC	0.275
RMTL	≤ 0.2
RMTK	≤ 0.2

Variant	one-hybrid fitness for binding NBS DNA
RSTT	0.426
RKTT	0.666
RMTT	0.434
RGTT	≤ 0.2
DHNC	≤ 0.2
YATH	≤ 0.2
QISK	≤ 0.2
CLVT	≤ 0.2
DRWC	≤ 0.2
SNWL	≤ 0.2
SNVR	≤ 0.2
DAAD	≤ 0.2
TRAA	≤ 0.2
DDQR	≤ 0.2
RATK	≤ 0.2
RITG	≤ 0.2
RITT	0.421
RATT	0.415
RATQ	≤ 0.2
RITF	≤ 0.2
TSFV	≤ 0.2
LPSF	≤ 0.2
RRWN	0.222
RRWD	≤ 0.2

Variant	one-hybrid fitness for binding NBS DNA
RRWH	0.401
RRWP	≤ 0.2
RRWS	0.628
RRWF	≤ 0.2
HLQS	≤ 0.2
MSNG	≤ 0.2
HQPF	≤ 0.2
PSTH	≤ 0.2
GLWQ	≤ 0.2
RYTT	0.461
RYTS	0.453
RYTN	≤ 0.2
RYTK	≤ 0.2
RYTR	0.469
RYTP	≤ 0.2
RYTC	≤ 0.2
RYTH	≤ 0.2
RYTD	≤ 0.2
TSVC	≤ 0.2
LPCE	≤ 0.2
YSAT	≤ 0.2
QSLR	0.452
QSLD	≤ 0.2
QSLH	≤ 0.2

Variant	one-hybrid fitness for binding NBS DNA
QMLR	0.5
QALH	≤ 0.2
QMLD	≤ 0.2
QALR	0.424
QMLH	≤ 0.2
QKLR	0.491
QKLP	≤ 0.2
QALP	≤ 0.2
QKLN	≤ 0.2
DSDF	≤ 0.2
RWRC	≤ 0.2
PLVT	≤ 0.2
DMHW	≤ 0.2
TRSF	≤ 0.2
IKKC	≤ 0.2
QTLH	0.223
QCLR	0.562
QPLR	≤ 0.2
QHLP	≤ 0.2
QHLH	≤ 0.2
QTLN	≤ 0.2
QILR	0.335
QTLR	0.639
QHLR	0.445

Variant	one-hybrid fitness for binding NBS DNA
WSWT	≤ 0.2
AVHS	≤ 0.2
GHKE	≤ 0.2
MTRR	0.273
QQAP	≤ 0.2
QQRE	0.332
DQYR	≤ 0.2
QQAR	0.654
QQYP	≤ 0.2
QQYR	0.578
QQHG	≤ 0.2
QQHF	≤ 0.2
QQAN	≤ 0.2
DQRR	≤ 0.2
QQHR	0.683
QQRR	1.09
KIQL	≤ 0.2
YWII	≤ 0.2
AFHM	≤ 0.2
TVSR	≤ 0.2
PDRQ	≤ 0.2
TNMG	≤ 0.2
QQLG	≤ 0.2
QQGR	0.672

Variant	one-hybrid fitness for binding NBS DNA
QQCR	0.63
NQFR	≤ 0.2
QQCK	≤ 0.2
QQLR	0.567
QQLM	≤ 0.2
QQFR	0.491
QQGC	≤ 0.2
QQCD	≤ 0.2
QQGK	≤ 0.2
TPFT	≤ 0.2
ATSG	≤ 0.2
VDTI	≤ 0.2
HTCG	≤ 0.2
PHKP	≤ 0.2
NAEM	≤ 0.2
IYRA	≤ 0.2
LQHD	≤ 0.2
WGPQ	≤ 0.2
LPFS	≤ 0.2
QQWM	≤ 0.2
QQEY	≤ 0.2
QQQD	≤ 0.2
QQQR	0.586
QQSC	≤ 0.2

Variant	one-hybrid fitness for binding NBS DNA
QQER	0.426
QQSR	0.635
QQSG	≤ 0.2
QQWY	≤ 0.2
QQEG	≤ 0.2
QQWR	0.514
QQQP	≤ 0.2
YILL	≤ 0.2
KDKK	≤ 0.2
ANDS	≤ 0.2
PLNC	≤ 0.2
EYLC	≤ 0.2
RVEC	≤ 0.2
GVRI	≤ 0.2
ESSI	≤ 0.2
DESV	≤ 0.2
QPGS	≤ 0.2
QCGH	0.282
QRGN	0.418
QRGF	0.33
QMGS	0.42
QRGH	0.616
QSGS	0.358
QMGN	≤ 0.2

Variant	one-hybrid fitness for binding NBS DNA
QCGN	≤ 0.2
QCGS	0.487
QMGP	≤ 0.2
QPGN	≤ 0.2
NPLC	≤ 0.2
QMPM	≤ 0.2
ANEK	≤ 0.2
DSVS	≤ 0.2
KKWY	≤ 0.2
CPMG	≤ 0.2
LRFA	≤ 0.2
LPEF	≤ 0.2
WQTP	≤ 0.2
ANVT	≤ 0.2
ITKV	≤ 0.2
TWPS	≤ 0.2
FCRR	0.277
LVQT	≤ 0.2
